ADAM10 inh – human ADAM10 inhibitors, primary screen, biochemical, QFRET, HTS | actives 0.62% (n = 370,000) | inhibition, % at 7 µM | Disintegrin and metalloproteinase domain-containing protein 10 (Homo sapiens), O14672 | recombinant ADAM10, EDANS/DABCYL FRET peptide cleavage, 3 h;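 active = inhibition above a per-campaign cutoff equal to the mean of compounds falling between control-based bounds plus 3 SD, cut at about 20% in these data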
Target sequence (O14672 214-748 limits assumed): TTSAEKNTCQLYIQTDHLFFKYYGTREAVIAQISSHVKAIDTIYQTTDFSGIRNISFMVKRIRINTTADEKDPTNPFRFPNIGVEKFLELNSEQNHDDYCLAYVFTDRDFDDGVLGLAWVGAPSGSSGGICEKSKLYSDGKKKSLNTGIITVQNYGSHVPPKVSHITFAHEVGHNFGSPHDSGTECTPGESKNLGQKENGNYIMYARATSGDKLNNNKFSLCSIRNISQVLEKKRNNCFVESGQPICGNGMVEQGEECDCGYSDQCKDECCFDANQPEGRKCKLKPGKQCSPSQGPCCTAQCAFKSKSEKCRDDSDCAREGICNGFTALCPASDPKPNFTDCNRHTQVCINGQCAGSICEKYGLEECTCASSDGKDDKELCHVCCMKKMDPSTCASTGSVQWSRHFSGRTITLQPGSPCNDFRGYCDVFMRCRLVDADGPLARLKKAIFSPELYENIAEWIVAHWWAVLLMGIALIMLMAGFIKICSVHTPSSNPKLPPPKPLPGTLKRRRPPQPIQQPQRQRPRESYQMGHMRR
ADAM17 inh – ADAM17 inhibitors, primary screen, biochemical, QFRET. Disintegrin and metalloproteinase domain-containing protein 17 (Homo sapiens), P78536. actives 0.83% (n = 370,000). inhibition, % at 6.95 µM. recombinant ADAM17, EDANS/DABCYL FRET peptide cleavage. AID 720648, 2013;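 active = inhibition above the mean of compounds lying between control limits plus 3 SD, set per campaign, cut at about 8.5% in these data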
KLK7 zymogen act – proKLK7 zymogen activators, primary screen, biochemical, fluorescence intensity; activation, % at 7 µM; purified proKLK7, EDANS-DABCYL substrate fluorescence; 100% is mature enzyme control, 0% vehicle; actives 0.9% (n = 370,000); AID 652039, 2013; Kallikrein-7 (Homo sapiens), P49862;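 active = activation above the mean of all tested compounds plus 3 SD, computed per campaign excluding outliers beyond control limits, cut at about 13% in these data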
sPLA2-III inh – human group III sPLA2 inhibitors, primary screen, biochemical, QFRET, BODIPY PC-A2 liposome substrate; Group 3 secretory phospholipase A2 (Homo sapiens), Q9NZ20; QFRET BODIPY PC-A2 liposome hydrolysis, fluorescence; inhibition, % at 12.2 µM; actives 0.56% (n = 370,000);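 active = inhibition above mean plus 3 SD of compounds lying within the high and low control bounds, cut at about 19% in these data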
CendR NRP1 mod – modulators of CendR peptide binding to NRP-1, primary screen, biochemical, fluorescence polarization, uHTS | Neuropilin-1 (Homo sapiens), O14786 | FAM-RPARPAR peptide binding to NRP-1 | inhibition, % at 25 µM | actives 0.85% (n = 360,000);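 active = inhibition or corrected inhibition above about 18%, plus a signal ratio from 0.5 to 1.5, limit read from the data, passing the limit was not always enough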
hGIII sPLA2 conf – human group III sPLA2 inhibitors, confirmation, biochemical, QFRET, triplicate; inhibition, % at 12.2 µM; actives 34% (n = 2,000); recombinant hGIII-sPLA2, BODIPY PC-A2 QFRET fluorescence; shares compounds with sPLA2-III inh; AID 743280, 2014;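 active = mean inhibition across triplicates above the hit cutoff set in the earlier primary screen, cut at about 19% in these data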
BODIPY interf – 535nm fluorescence optical interference, confirmation, artefact control for HGIII-sPLA2 inhibitor project, biochemical, QFRET; BODIPY FL product fluorescence interference; inhibition, % at 12.2 µM; shares compounds with sPLA2-III inh; actives 8.5% (n = 2,000); AID 743282, 2014;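 active = average inhibition above the solvent-only control mean plus 3 SD, cut at about 6% in these data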
A number is an active result. This is a sample that favours compounds with a hit; in the whole collection about 3.4% have one here.

O=C(NNc1nc(-c2ccc(Br)cc2)cs1)c1ccco1 was read as ADAM10 inh inactive, ADAM17 inh inactive, KLK7 zymogen act inactive, sPLA2-III inh 46, CendR NRP1 mod inactive, hGIII sPLA2 conf 45 and BODIPY interf 12.
Screening CCN(CC)C(=O)c1ncn2c1c(=O)[nH]c1ccccc12 returned ADAM10 inh inactive, ADAM17 inh inactive, KLK7 zymogen act inactive, sPLA2-III inh 20, CendR NRP1 mod inactive, hGIII sPLA2 conf inactive and BODIPY interf inactive.
Cc1ccc(S(=O)(=O)Nc2ccccc2O)cc1 was read as ADAM10 inh inactive, ADAM17 inh inactive, KLK7 zymogen act inactive, sPLA2-III inh inactive and CendR NRP1 mod inactive.
COCCCNC(=S)N/N=C/c1ccc2c(c1)OCO2 was read as ADAM10 inh inactive, ADAM17 inh inactive, KLK7 zymogen act inactive, sPLA2-III inh 24, CendR NRP1 mod inactive, hGIII sPLA2 conf inactive and BODIPY interf inactive.
`CCOC(=O)c1c(C)oc2c1c(CN1CCN(CCO)CC1)c(O)c1ccccc12` gave ADAM10 inh inactive, ADAM17 inh inactive, KLK7 zymogen act inactive, sPLA2-III inh inactive and CendR NRP1 mod inactive.
`COc1ccc2nc3oc(C(=O)NCc4cccs4)cc3cc2c1` gave ADAM10 inh inactive, ADAM17 inh inactive, KLK7 zymogen act inactive, sPLA2-III inh inactive and CendR NRP1 mod inactive.
For COC(=O)[C@]12C[C@H](CC(=O)NCCc3ccccc3OC)C(=O)N(Cc3ccc4c(c3)OCO4)C1=C[C@H](C(C)(C)C)O[C@@H]2C the results were ADAM10 inh inactive, ADAM17 inh inactive, KLK7 zymogen act inactive and sPLA2-III inh inactive.
Screening CCOC(=O)C(C)C1(O)c2ccccc2-c2ncccc21 (centres undefined) returned ADAM10 inh inactive, ADAM17 inh inactive, KLK7 zymogen act inactive, sPLA2-III inh inactive and CendR NRP1 mod inactive.
`COC(=O)C1CN(Cc2cn(Cc3ccc(Cl)cc3)nn2)CCS(=O)(=O)N1Cc1ccc(C)cc1` (centres undefined) gave ADAM10 inh inactive, ADAM17 inh inactive, KLK7 zymogen act inactive and sPLA2-III inh inactive.
`O=C(Cc1cnn(-c2ccccc2)c1)c1ccc(O)c(O)c1O` gave ADAM10 inh inactive, ADAM17 inh inactive, KLK7 zymogen act inactive, sPLA2-III inh 24, CendR NRP1 mod inactive, hGIII sPLA2 conf inactive and BODIPY interf inactive.
`O=C(Nc1ccccc1)Nc1nc2ncccn2c1-c1ccc(F)c(F)c1` gave ADAM10 inh inactive, ADAM17 inh inactive, KLK7 zymogen act inactive and sPLA2-III inh inactive.
For Oc1ccc(/C=C/c2ccccc2F)c2cccnc12 the results were ADAM10 inh inactive, ADAM17 inh inactive, sPLA2-III inh 28, hGIII sPLA2 conf inactive and BODIPY interf 9.6.
COc1cc([N+](=O)[O-])c(OC)cc1SCc1n[nH]c(=S)n1-c1ccc(F)cc1 was read as ADAM10 inh inactive, ADAM17 inh inactive, KLK7 zymogen act inactive, sPLA2-III inh 22.2, CendR NRP1 mod inactive, hGIII sPLA2 conf 35.8 and BODIPY interf inactive.
Cc1ccc(-n2c(SCc3ccc(Cl)c(Cl)c3)nnc2-c2ccc(C(C)(C)C)cc2)cc1 was read as ADAM10 inh inactive, ADAM17 inh inactive, KLK7 zymogen act inactive and sPLA2-III inh inactive.
O=C(CSc1nc2ccccc2nc1N1CCOCC1)N1CCN(S(=O)(=O)c2cccc([N+](=O)[O-])c2)CC1 was read as ADAM10 inh inactive, ADAM17 inh inactive, KLK7 zymogen act inactive and sPLA2-III inh inactive.
For COc1ccccc1NC(=O)c1ccc(SCC(=O)NCc2ccccc2Cl)c([N+](=O)[O-])c1 the results were ADAM10 inh inactive, ADAM17 inh inactive, KLK7 zymogen act inactive, sPLA2-III inh 21, CendR NRP1 mod inactive, hGIII sPLA2 conf inactive and BODIPY interf inactive.
For COc1ccc(CNC2CCC23CCC(C)CC3)cc1OC (centres undefined) the results were ADAM10 inh inactive, ADAM17 inh inactive and sPLA2-III inh inactive.
CC(C)=CCc1c(O)ccc2c1OC(c1ccc(O)c(O)c1)CC2=O (centres undefined) was read as ADAM10 inh inactive, ADAM17 inh inactive, KLK7 zymogen act inactive, sPLA2-III inh inactive and CendR NRP1 mod inactive.
`CC(C)C[C@H](NC1(C(=O)NCCc2c[nH]c3ccccc23)CCN(C)CC1)C(=O)NCCCc1ccccc1` gave ADAM10 inh inactive, ADAM17 inh inactive and sPLA2-III inh inactive.
Nc1ccc(C(=O)Oc2ccc([N+](=O)[O-])cc2)cc1 was read as ADAM10 inh inactive, ADAM17 inh inactive, KLK7 zymogen act inactive, sPLA2-III inh 23, CendR NRP1 mod inactive, hGIII sPLA2 conf inactive and BODIPY interf inactive.
For Cc1nn(C)cc1CNC(=O)Nc1cccc(Cl)c1 the results were ADAM10 inh inactive, ADAM17 inh inactive, KLK7 zymogen act inactive, sPLA2-III inh inactive and CendR NRP1 mod inactive.
For Cc1ccc(-n2c(SCC(=O)Nc3ccc(Cl)cc3)nc(O)cc2=O)cc1 the results were ADAM10 inh inactive, ADAM17 inh inactive, KLK7 zymogen act inactive, sPLA2-III inh inactive and CendR NRP1 mod inactive.
Screening Cc1ccc2sc(C)[n+](CCC(C)S(=O)(=O)[O-])c2c1 (centres undefined) returned ADAM10 inh inactive, ADAM17 inh inactive, KLK7 zymogen act inactive, sPLA2-III inh 20, CendR NRP1 mod inactive, hGIII sPLA2 conf inactive and BODIPY interf inactive.
Cc1ccccc1S(=O)(=O)N1CCC(c2nc3ccccc3o2)CC1 was read as ADAM10 inh inactive, ADAM17 inh inactive, KLK7 zymogen act inactive and sPLA2-III inh inactive.
For FC(F)(F)c1cnc(NNC(=S)Nc2ccccc2Cl)c(Cl)c1 the results were ADAM10 inh inactive, ADAM17 inh inactive, KLK7 zymogen act inactive, sPLA2-III inh inactive and CendR NRP1 mod inactive.
For NC(=S)Nn1c(-c2ccccc2)nc2ccccc2c1=O the results were ADAM10 inh inactive, ADAM17 inh inactive, KLK7 zymogen act inactive, sPLA2-III inh 19.4, CendR NRP1 mod inactive, hGIII sPLA2 conf inactive and BODIPY interf inactive.
For Cc1ccc(-c2nnc(SCC(=O)Nc3ccc4c(c3)OCCO4)n2-c2ccc(C)cc2)cc1 the results were ADAM10 inh inactive, ADAM17 inh inactive, KLK7 zymogen act inactive, sPLA2-III inh 20.8, hGIII sPLA2 conf inactive and BODIPY interf inactive.

Screening data: PubChem, several laboratories
